Results taken from ChEMBL document CHEMBL1201862, “PubChem BioAssay data set” (2004).
In all, about 400,000 compounds went through this assay and about 2,100 (0.53%) were called active. About 14% were inconclusive and are not listed. The rule behind the calls is not given here. Only a selection was taken, and actives are over-represented in it overall.

Target: Ataxin-2 (Homo sapiens) (UniProt Q99700)
Assay: qHTS for Inhibitors of ATXN expression.
Type: functional

Chain of Ataxin-2 (Homo sapiens) (Q99700 whole entry): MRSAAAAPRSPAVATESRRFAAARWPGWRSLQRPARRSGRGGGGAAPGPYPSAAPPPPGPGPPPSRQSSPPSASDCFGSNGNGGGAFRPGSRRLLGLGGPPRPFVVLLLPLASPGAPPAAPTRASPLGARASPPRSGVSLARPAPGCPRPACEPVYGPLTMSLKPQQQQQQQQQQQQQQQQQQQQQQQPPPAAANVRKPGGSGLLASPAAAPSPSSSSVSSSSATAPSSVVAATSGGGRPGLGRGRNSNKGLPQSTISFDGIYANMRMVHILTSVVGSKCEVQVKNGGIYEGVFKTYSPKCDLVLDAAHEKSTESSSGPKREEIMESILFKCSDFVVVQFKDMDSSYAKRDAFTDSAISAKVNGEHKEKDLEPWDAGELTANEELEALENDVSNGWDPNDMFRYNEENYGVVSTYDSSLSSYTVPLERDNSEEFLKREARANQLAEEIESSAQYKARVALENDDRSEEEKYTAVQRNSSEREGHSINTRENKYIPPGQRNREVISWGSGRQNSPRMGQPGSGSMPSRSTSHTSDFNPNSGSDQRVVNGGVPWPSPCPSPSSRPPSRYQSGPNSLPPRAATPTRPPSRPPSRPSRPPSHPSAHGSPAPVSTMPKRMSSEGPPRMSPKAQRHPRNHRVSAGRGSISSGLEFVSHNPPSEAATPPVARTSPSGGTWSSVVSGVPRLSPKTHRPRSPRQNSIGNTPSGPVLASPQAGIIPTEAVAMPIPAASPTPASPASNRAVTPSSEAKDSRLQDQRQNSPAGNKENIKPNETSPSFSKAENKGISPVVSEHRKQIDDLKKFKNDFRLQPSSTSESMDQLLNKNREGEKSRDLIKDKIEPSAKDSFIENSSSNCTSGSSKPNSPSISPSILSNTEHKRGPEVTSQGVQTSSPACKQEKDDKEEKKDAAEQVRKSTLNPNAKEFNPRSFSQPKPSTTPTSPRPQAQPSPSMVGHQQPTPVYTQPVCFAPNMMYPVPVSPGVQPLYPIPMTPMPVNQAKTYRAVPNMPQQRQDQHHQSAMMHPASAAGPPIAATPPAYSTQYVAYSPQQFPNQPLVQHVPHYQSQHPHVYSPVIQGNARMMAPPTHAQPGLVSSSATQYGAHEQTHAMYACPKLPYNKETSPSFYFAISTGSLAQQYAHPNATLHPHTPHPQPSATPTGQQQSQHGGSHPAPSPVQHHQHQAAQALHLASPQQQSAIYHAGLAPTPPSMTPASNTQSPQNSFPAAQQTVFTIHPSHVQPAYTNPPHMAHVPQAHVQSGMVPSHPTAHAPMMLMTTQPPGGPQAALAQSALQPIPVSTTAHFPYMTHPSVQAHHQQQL

| SMILES | Potency |
| --- | --- |
| COc1ccc(OC)c(C(=O)NC2CCCc3c2cnn3-c2cc(C)cc(C)c2)c1 (stereo not drawn) | inactive |
| Cc1cc(/N=C/C=C2\N(C)c3ccccc3C2(C)C)n(CCC#N)n1 | 31.6 µM (active) |
| CC(=O)Cc1cc(O)c2ccccc2c1OC(=O)c1ccccc1 | inactive |
| CCc1nc2ccc(C(=O)NCc3ccccc3OC)cn2c1N(C)Cc1ccc(OC)cc1 | 17.8 µM (active) |
| Cc1cccc(OCCn2cc(/C=N/NC(=O)c3ccncc3)c3ccccc32)c1 | inactive |
| O=C(Nc1cccnc1)Nc1cccc(F)c1 | inactive |
| CCC1CSC(Nc2ccc(C(=O)/C=C/c3ccc(OC)c(OC)c3)cc2)=N1 (stereo not drawn) | 39.8 µM (active) |
| Cc1cccc(NC(=O)c2[nH]cnc2C(=O)NCCCCCNC(=O)OC(C)(C)C)c1 | 20 µM (active) |
| CNc1cncc(-c2ccc(S(C)(=O)=O)cc2)n1 | inactive |
| O=C1c2cccc3cccc(c23)C(=O)C1(O)O | 15 µM (active) |
| COCCCNc1c(O)nc2cccc3c2c1-c1ccccc1C3=O | inactive |
| CCCCCCCCN1C(=O)[C@H](CC(=O)N2CCN(C(=O)c3ccco3)CC2)C[C@@]2(C(=O)OCC)CCCC=C12 | 14.1 µM (active) |
| CCN1CCSc2ccc(C(=O)NCc3ccccc3F)cc21 | inactive |
| CC(C)NS(=O)(=O)c1ccc(NC(=O)C(C)OC(=O)C2CCC2)cc1 (stereo not drawn) | inactive |
| CC(O)C(/N=C/C1=C(O)OC(C)(C)OC1=O)C(=O)O (stereo not drawn) | inactive |
| Cc1nnc(N2CCCC(C(=O)NCCN(C)C)C2)c2nn(-c3ccccc3)c(C)c12 (stereo not drawn) | 44.7 µM (active) |
| Cc1cc(/C=C2\Cc3ccccc3C2=O)c(C)n1-c1ccccc1 | inactive |
| CCC1CCCCN1c1nc2c(C=O)c(C)nn2c2ccccc12 (stereo not drawn) | inactive |
| CSC1=N/C(=C/c2cccnc2)C(=O)N1Cc1ccccc1 | inactive |
| COc1ccc(C(=O)/C=C/Nc2ccc(S(=O)(=O)Nc3cc(OC)nc(OC)n3)cc2)c(OC)c1 | inactive |
| O=C(NCC(=O)N1CCC2(CC1)NCCc1[nH]cnc12)c1cccc(Cl)c1 | inactive |
| Cc1ccc(CC2(C)C(=O)Nc3ccc(OC(F)(F)F)cc32)cc1 (stereo not drawn) | 39.8 µM (active) |
| CC(=O)Nc1ccc2nc3ccccc3nc2c1 | inactive |
| O=C1C=C(C#Cc2ccc(Oc3ccccc3)cc2)C[C@@H](c2ccc(F)cc2)C1 | 28.2 µM (active) |
| CCCc1nn(C)c(C(=O)Nc2ccc(Cl)cc2)c1Cl | inactive |
| CCc1nnc(NS(=O)(=O)c2ccc(N/C=C/C(=O)c3ccc(C)cc3)cc2)s1 | inactive |

| SMILES | Potency |
| --- | --- |
| CC(C)(C)c1cc(C(=O)NNc2cccc(Cl)c2)n(Cc2ccccc2)n1 | inactive |
| Nc1ccc2c(c1)nc(O)c1cc(N)ccc12 | inactive |
| CCOc1ccc(C2C=C(c3ccc(C)cc3)Nc3nnnn32)cc1 (stereo not drawn) | inactive |
| CCCSc1nsc(NC(=O)Nc2ccc(F)cc2F)n1 | 31.6 µM (active) |
| Cc1oc2c(c1C(=O)c1ccccc1)C(=O)C(=O)c1ccccc1-2 | 3.98 µM (active) |
| O=C(Nc1ccc(C(=O)NCCCN2CCN(c3ccc(F)cc3)CC2)cc1)C1=CSCCO1 | inactive |
| O=C(CN(Cc1ccccc1)C(=O)c1csnn1)NCCc1ccccc1 | inactive |
| NC(Cc1ccc(Cl)cc1)c1csc(Nc2cc(Oc3ccccc3)ncn2)n1 (stereo not drawn) | 35.5 µM (active) |
| COc1ccc(C(=O)Nc2ccc(S(=O)(=O)Nc3onc(C)c3C)cc2)c(OC)c1 | inactive |
| CCCN(CC(=O)Nc1ccc(F)c(F)c1F)C(=O)CN1C(=O)NC2(CCCCC2)C1=O | inactive |
| Nc1c(C(=O)N/N=C/c2cccnc2)oc2nc(-c3ccccc3)cc(-c3ccco3)c12 | inactive |
| CCn1c(=O)c(C(=O)Nc2ccc(C)cc2)c(O)c2ccccc21 | inactive |
| OC(c1ccccc1)(c1ccccc1)C1CCN(CCCOc2cccc(OC(F)(F)F)c2)CC1 | 35.5 µM (active) |
| CC1CCN(S(=O)(=O)c2ccc3c4c2CC(=O)N4CC(C)S3)CC1 (stereo not drawn) | 31.6 µM (active) |
| COc1ccc(-n2c(NC(=O)c3ccco3)c(C#N)c3nc4ccccc4nc32)cc1 | inactive |
| Cc1cccc(COC[C@H](Cc2ccccc2)N2CCN(C(=O)c3cccc(Cl)c3)CCC2=O)c1 | 25.1 µM (active) |
| Brc1ccc(C2=CC(c3ccco3)n3ncnc3N2)cc1 (stereo not drawn) | inactive |
| CC1CCN(c2nc(CN3CCCCC3)nc3scc(-c4ccccc4)c23)CC1 | 22.4 µM (active) |
| CCc1nc(Nc2cccc(OC)c2)c2oc3ccccc3c2n1 | inactive |
| CC1=C(C(=O)Nc2ccc(Cl)cc2)C(c2ccc(C(F)(F)F)cc2)n2nnnc2N1 (stereo not drawn) | 28.2 µM (active) |
| C/C(=N\NC(=O)C1CC1)c1ccc(OC(F)F)cc1 | inactive |
| Cc1ccc2cccc(NS(=O)(=O)c3ccccc3)c2n1 | inactive |
| NC(=O)c1c(NC(=O)C2COc3ccccc3O2)sc2c1CCN(Cc1ccccc1)C2 (stereo not drawn) | inactive |
| COc1ccc(-c2nc(CN3CCC(C(=O)NC4CCCc5ccccc54)CC3)c(C)o2)cc1OC (stereo not drawn) | inactive |
| CCOC(=O)c1cc2c(=O)n3ccccc3nc2n(CC(C)C)/c1=N\C(=O)COc1ccc(Cl)cc1 | inactive |
| CC(C)Cn1c(SC(C)C(=O)NCC2CCCO2)nc2ccc(Cl)cc2c1=O (stereo not drawn) | inactive |

| SMILES | Potency |
| --- | --- |
| CCC(=O)c1ccc(/C=C/c2nc3ccccc3n2C)o1 | inactive |
| COCCCn1c(C(=O)N2CC(C)OC(C)C2)cc2c(=O)n3ccccc3nc21 (stereo not drawn) | inactive |
| Cc1ccc(S(=O)(=O)Nc2ccccc2/C=N/c2nc3ccccc3n2C(C)C)cc1 | inactive |
| CNC(=O)C(=O)Nc1cc2c3c(c1)CCC(=O)N3CCC2 | inactive |
| CCOC(=O)c1c(NC(C)=O)sc2c1CCC(/C=N/CCCN(CC)CC)=C2Sc1ccccc1 | 39.8 µM (active) |
| Oc1ccccc1C1=NN(c2ccccc2)C(c2ccccc2)C1 (stereo not drawn) | inactive |
| NC(=O)C1(N2CCCCC2)CCN(C(=O)c2cc(COc3c(F)cccc3F)on2)CC1 | inactive |
| Cc1ccc(S(=O)(=O)N2CCCc3cc(NS(=O)(=O)c4ccccc4)ccc32)cc1 | 39.8 µM (active) |
| CN(C)CCCN1C(=O)c2cccc3c([N+](=O)[O-])ccc(c23)C1=O | inactive |
| Oc1nc2ccccc2nc1Cc1ccc(Cl)cc1 | inactive |
| CCc1nnc(NC(=O)c2sc3nc4c(cc3c2N)CCCCCC4)s1 | inactive |
| C=C1C(=O)c2sccc2C(c2ccc(OC)c(OC)c2)C1COC(C)=O (stereo not drawn) | 5.97 µM (active) |
| CC(C)CC1C(=O)N(Cc2cn(Cc3ccco3)nn2)CCS(=O)(=O)N1Cc1ccc(-c2cccc(CO)c2)cc1 (stereo not drawn) | 35.5 µM (active) |
| NS(=O)(=O)c1ccc(CCNS(=O)(=O)c2ccc(Cl)s2)cc1 | inactive |
| COc1cc2c3nnc(-c4ccccc4)c-3cn(Cc3ccc(F)cc3)c2cc1OC | inactive |
| COCCCn1c(=N)c(C(=O)NC2CCCCC2)cc2c(=O)n3cc(C)ccc3nc21 | inactive |
| O=C(c1ccc(S(=O)(=O)N2CCCCC2)cc1)N1CCc2ccccc2C1 | inactive |
| CCOC(=O)NC(=O)/C(=C/Nc1ccc(Cl)c(Cl)c1Cl)C(C)=O | inactive |
| COc1cccc(C2Oc3ccccc3C3CC(c4cccs4)=NN32)c1 (stereo not drawn) | inactive |
| CS(=O)(=O)c1nc(-c2ccccc2)cc(-c2ccccc2)c1C#N | 31.6 µM (active) |
| COc1cccc(-c2ccc3c(N)c(C(=O)Nc4ccc(Cl)cc4F)sc3n2)c1 | inactive |
| CCCCOc1ccc(C(=O)C(CN2CCOCC2)c2ccccc2)cc1 (stereo not drawn) | 39.8 µM (active) |
| Nc1nnnn1/N=C/c1ccccc1O | inactive |
| Cc1ccc(C2CC(=O)Nc3cc4c(cc32)OCCO4)cc1 (stereo not drawn) | inactive |
| CCOC(=O)c1c(C)oc2c1c(/C=N/CCO)c(O)c1ccccc12 | inactive |
| COc1cccc(NC(=O)CN(C)C(=O)[C@@H]2CCCN2C(=O)c2cccs2)c1 | inactive |

| SMILES | Potency |
| --- | --- |
| CCCCn1c(N)c(N(CCOC)C(=O)CN2c3ccccc3CC2C)c(=O)[nH]c1=O (stereo not drawn) | inactive |
| O=c1oc2cc(O)ccc2c2ccccc12 | inactive |
| Cc1cccc(COC[C@H](CC(C)C)N2CCN(C(=O)c3ccc(C(C)(C)C)cc3)CCC2=O)c1 | 39.8 µM (active) |
| OCCNc1c2ccccc2nc2c(F)c(F)c(F)c(F)c12 | inactive |
| CC1=CC(C)(C)N2C(=O)/C(=N/c3ccc(O)cc3)c3cccc1c32 | 31.6 µM (active) |
| COc1cccc2oc3cc(C#CC4(O)CCCCC4)ccc3c(=O)c12 | 22.4 µM (active) |
| CN(C)c1ccc(-c2[nH]nc(O)c2NC(=O)c2ccccn2)cc1 | 25.1 µM (active) |
| COn1c(=O)c(-c2ccc(F)cc2)[n+]([O-])c2ccccc21 | inactive |
| COc1ccccc1CCN1COc2c(cc3c(C)c(C)c(=O)oc3c2C)C1 | inactive |
| COc1ccc(/C=C/C(=O)c2ccc3ccccc3c2O)cc1CN1CCOCC1 | inactive |
| CC(C)CNC(=O)COC(=O)c1c2c(nc3ccccc13)/C(=C/c1cccs1)CC2 | inactive |
| CCOc1ccc2nc(NCCNS(=O)(=O)c3ccccc3)c(C#N)cc2c1 | inactive |
| CC(C)OCCCn1c(-c2ccco2)nc2nc3ccccc3nc21 | inactive |
| CC(C)OCCCNC(=O)NC(=O)c1ccc(Cl)cc1 | inactive |
| CCc1sc(NC(=O)CN2CCC(C(N)=O)CC2)nc1-c1ccccc1 | inactive |
| Cc1ccc(OCCCC(=O)ON=C(N)c2ccccc2C)cc1 | inactive |
| CCCCNc1c(N)n(CC(C)C)c(=O)[nH]c1=O | inactive |
| CN1CCN(c2ccc(-c3ccc4ccccc4n3)cc2)CC1 | inactive |
| CCC(=O)Nc1c(OC(=O)CC)ccc2c(C)cc(=O)oc12 | inactive |
| Fc1ccc(NC(S)=Nc2nccs2)cc1 | inactive |
| CCN(CC)c1ccc2cc(-c3nnc(-c4cccc(Cl)c4)o3)c(=O)oc2c1 | inactive |
| C#CCOCCOCCOCCNc1nc(N2CCN(C(=O)CCCCCCCCCCNC(=O)Cn3cc(CCCCCN)nn3)CC2)nc(N2CCN(C(=O)CCCCCCCCCCNC(=O)[C@@H]([C@H](C)O)n3cc(C)nn3)CC2)n1 | 28.2 µM (active) |
| CCN1C(=O)c2cccc3c(S(=O)(=O)NCc4ccccc4)ccc1c23 | inactive |
| CC(=O)N1Cc2cc(C(=O)NCc3cccc(F)c3)nc(-c3cccc(C4=CCCCC4)c3)c2[C@H]1CCO | 35.5 µM (active) |
| CCN1CCC(O)(/C=C/c2ccc(C(C)C)cc2)C(C(=O)/C=C/c2ccc(C(C)C)cc2)C1 (stereo not drawn) | 25.1 µM (active) |
